In PubChem BioAssay AID588473 (Sanford-Burnham Center for Chemical Genomics, 2011) one finds activation data, which are given here for 94 compounds.

Molecules are shown by their SMILES. About 1,600 (0.46%) of roughly 350,000 compounds were called active.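 How the source made its calls: active means activation of at least 50%, plus an integration ratio under a set limit after plate pattern correction; inactive means the rest.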 Only a selection was taken, and actives are over-represented in it overall.

The test system of the experiment is CRF-binding protein / CRF receptor 2 complex (human). The experiment can be described thus: agonists of CRF-BP/CRF-R2 complex, primary screen, cell-based, HEK293, calcium dye fluorescence, uHTS (AID 588473).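 Further: plate controls were neutral control wells without compound for no effect and CRF at EC100 for full effect.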 To be noted: calcium dye fluorescence (FLIPR), at 13.2 µM, active compounds read high, percent of saturating CRF peptide response.
`CC1(C)N=C(c2ccccn2)C(C)(C)N1O`: the activation was 2.11% (inactive).

`O=C(Nc1cccc(S(=O)(=O)NC2=NCCC2)c1)C1CCCCC1`: the activation is 1.06% (inactive).

On to `COc1ccc(-c2[nH]ncc2CN(C)Cc2cc(C)[nH]n2)c(F)c1`, for which the activation was -4.41% (inactive).

Take `CCCCn1c(=S)[nH]c2ncccc2c1=O`: the activation is 2.09% (inactive).

For `O=C1N[C@@H](c2ccccc2)COC(=O)[C@H](Cc2ccc(F)cc2)C/C=C\C[C@@H]1CC(=O)N(CCO)Cc1ccccc1`, the activation is -2% (inactive).

Take `COc1ccccc1C(=O)NCCC(=O)NC(C)CCc1ccccc1` (centres undefined): the activation is 0.39% (inactive).

As to `Cc1ccnc2nc(C(=O)OCC(=O)N(CC(C)C)CC(C)C)nn12`, the activation was 3.18% (inactive).

On to `Cc1cnc(C(=O)Oc2cccc(Cl)c2Cl)cn1`, for which the activation was -0.24% (inactive).

`Cc1ccc(N2C(=O)CC(Nc3cccc4ccccc34)C2=O)cc1` (centres undefined): the activation is 0.15% (inactive).

On to `CC(C)n1c(CN2CCN(Cc3ccccc3)CC2)nc2ccccc21`, for which the activation was 1.04% (inactive).

Consider `CN(CC(=O)Nc1ccc(C(N)=O)cc1)S(=O)(=O)c1ccc2c(c1)OCCO2`, for which the activation is 3.57% (inactive).

Turning to `CCCCC(=O)NNC(=S)NC(=O)C(c1ccccc1)c1ccccc1`, the activation is 135% (active).

On to `Cc1cc(C)c(S(=O)(=O)Nc2c(C)n(C)n(-c3ccccc3)c2=O)cc1[N+](=O)[O-]`, for which the activation was -0.78% (inactive).

As to `COc1cc(/C=C2\C(=N)N3N=C(CC(=O)N4CCOCC4)SC3=NC2=O)cc(OC)c1OC`, the activation was -0.4% (inactive).

As to `COc1cccc(N(CC(=O)NC2CCCC2)C(=O)Cn2nnc(-c3ccc(C)cc3)n2)c1`, the activation is -0.55% (inactive).

`O=C1c2cccc3c([N+](=O)[O-])ccc(c23)C(=O)N1CC1CCCO1` (centres undefined): the activation was 12.3% (inactive).

Turning to `C[C@H]1NS(=O)(=O)c2cc(Cl)ccc2O[C@@H]1c1ccccc1`, the activation was -0.01% (inactive).

`O=C(CCc1ccccc1)NNC(=O)COc1ccc(Cl)cc1`: the activation was -0.46% (inactive).

In the case of `COc1ccc(OCCCn2cccc2/C=C2/C(=N)N3OC(C)=CC3=NC2=O)cc1`, the activation was 4.44% (inactive).

In the case of `Cn1c(=O)c2c(nc(N3CCOCC3)n2CCNC2=NCCC2)n(C)c1=O`, the activation is -1.41% (inactive).

`Cc1cccc(C)c1N1CCN(S(=O)(=O)N2CCCCC2)CC1`: the activation is 152% (active).

For the compound `Cc1onc(-c2ccccc2)c1C(=O)N=C(N)c1ccc(Cl)cc1`, the activation is 2.16% (inactive).

On to `N#C/C(=C/c1ccc(N2CCCCC2)o1)C(=O)NCCc1c[nH]c2ccccc12`, for which the activation is 138% (active).

Consider `CC(C)CNC(=O)/C=C/C(=O)O`, for which the activation is -1.76% (inactive).

In the case of `CCCCCCSc1ccc([C@@H]2[C@@H]3C(=O)N(CC)C(=O)[C@@H]3[C@]3(C(=O)OC)CCCCN23)cc1OC`, the activation is 5.06% (inactive).

With `CC(C)(C)OC(=O)NCCCCCC(=O)N/N=C/c1coc2ccccc2c1=O`, the activation was -5.17% (inactive).

Take `CCOc1cc(/C=N/NC(=O)c2c(C)nc3ccc(Cl)cn23)ccc1O`: the activation was -0.91% (inactive).

As for `N#Cc1c(C(F)(F)F)cc(-c2ccc(Cl)cc2)nc1SCC(=O)O`, the activation is 0.45% (inactive).

Regarding `C=C1CCN([C@@H](Cc2ccccc2)C(=O)N2CCOCC2)S(=O)(=O)c2ccccc21`, the activation was 1.4% (inactive).

With `Cc1cc(NS(=O)(=O)c2ccc(NC(=O)c3cccnc3)cc2)nc(C)n1`, the activation was -0.63% (inactive).

Turning to `COc1cc(NC(=O)c2ccccc2NS(=O)(=O)c2ccc(Cl)s2)cc(OC)c1`, the activation is 59.3% (active).

On to `COc1ccc(C(=O)NC(=S)NNC(=O)CCc2ccccc2)cc1`, for which the activation was 68.5% (active).

Consider `Cc1ccc(-c2ccnc3[nH]n(-c4ccccc4)c(=O)c23)cc1`, for which the activation is 0.1% (inactive).

Consider `COc1ccc([N+](=O)[O-])cc1NC(=O)CC1SC(=Nc2cccc(C)c2C)N(/N=C(\C)c2ccc(C)cc2)C1=O` (centres undefined), for which the activation was -0.05% (inactive).

As to `COc1ccc(C)cc1N(CC(=O)N1CCCC1)S(=O)(=O)c1ccccc1`, the activation is -0.01% (inactive).

Take `CCCc1c(C(=O)N/N=C(\C)CCc2ccc(OC)cc2)nnn1-c1nonc1N`: the activation is -0.36% (inactive).

As to `CCCCCCc1cc2cc(-c3nnc(-c4ccccc4)o3)c(=O)oc2cc1O`, the activation was 269% (active).

For `O=C(CN1CCN(C2CCS(=O)(=O)C2)CC1)N1N=C(c2ccc(Cl)cc2)CC1c1ccco1` (centres undefined), the activation is 0.41% (inactive).

Regarding `COCCCNC(=O)C1CC(=O)N(CCc2ccccc2)C1` (centres undefined), the activation was -1.35% (inactive).

As to `CSc1ccccc1NC(=O)C(C)N1C(=O)c2ccccc2S1(=O)=O` (centres undefined), the activation is 1.1% (inactive).

In the case of `COC(=O)Cc1cc(=O)oc2c(C)c(O)ccc12`, the activation is 2.46% (inactive).

As for `COc1ccccc1-c1nnc(-c2ccc(F)cc2)o1`, the activation was 0.06% (inactive).

`O=C1NC(Nc2nc3ccccc3s2)(C(F)(F)F)C(=O)N1C1CCCCC1` (centres undefined): the activation is -0.92% (inactive).

For the compound `O=C(O)c1ccc(NC(=O)C2CCCCC2)cc1`, the activation was 51.5% (active).

Regarding `COc1cc(OC)cc(C(=O)NCC(=O)OCC(=O)NC(C)CCc2ccccc2)c1` (centres undefined), the activation is -1.06% (inactive).

On to `Cc1nn(-c2ccc(F)cc2)c(Cl)c1/C=C(/CCC(=O)O)c1nc2ccccc2s1`, for which the activation is 0.68% (inactive).

For the compound `CCC(=O)N1CCc2cc(Br)c(S(=O)(=O)NCCN3CCCCC3CC)cc21` (centres undefined), the activation was -1.55% (inactive).

Turning to `CN1CCC(=O)N([C@H](CO)Cc2ccccc2)CC1`, the activation is 0.86% (inactive).

Regarding `CC(OC(=O)CCCOc1ccccc1)C(=O)Nc1ccc(Cl)cn1` (centres undefined), the activation was -1.67% (inactive).

Turning to `COc1cc(C(=O)NNC(=O)CN2C(=O)NC3(CCCC3)C2=O)cc(OC)c1OC`, the activation is 0.66% (inactive).

For the compound `O=C1/C(=C/c2ccc(F)cc2)SC(=S)N1NS(=O)(=O)c1ccccc1`, the activation is -2.42% (inactive).

Consider `Cc1ccc(-c2nn(-c3ccccc3)cc2/C=C2\SC(=S)N(CCCCCC(=O)O)C2=O)o1`, for which the activation was 60.7% (active).

On to `O=C(CN(c1cc(C(F)(F)F)ccc1Cl)S(=O)(=O)c1ccccc1)NCc1cccnc1`, for which the activation is 1.6% (inactive).

As for `CCNC(=S)N1CCN(S(=O)(=O)c2ccc(Cl)s2)CC1`, the activation is 3.39% (inactive).

Take `CC(C)C(=O)NC(=S)Nc1ccccc1F`: the activation is -2.1% (inactive).

Take `Cc1cccc(N(C)C(=O)CN2C(=O)COc3ccc(S(=O)(=O)N4CCCCCC4)cc32)c1`: the activation was 21.6% (inactive).

Consider `CC1Sc2ccc(S(=O)(=O)CCC(=O)NCc3ccccc3Cl)cc2NC1=O` (centres undefined), for which the activation is -3.65% (inactive).

Take `Cc1cccc(CN2CCN(Cc3cnn(-c4ccccc4F)c3)CC2CCO)n1` (centres undefined): the activation is -2.69% (inactive).

In the case of `N#C/C(=C\C1=C(N2CCOCC2)C(=C\c2ccccc2)/CC1)C(=O)Nc1ccccc1F`, the activation is 10.9% (inactive).

As for `CCOC(=O)CC1C(=O)NCCN1c1nc2c(C)cccn2c(=O)c1/C=C1\SC(=S)N(C(C)CC)C1=O` (centres undefined), the activation is 177% (active).

For `COc1ccc(C(=O)NC(=S)NNC(=O)c2c(-c3ccccc3)noc2C)cc1`, the activation is 99.3% (active).

Regarding `CC(=O)OCC1(O)CC23CCC4c5ccoc5CCC4(C)C2CCC1C3` (centres undefined), the activation is 4.09% (inactive).

Regarding `CCc1ccc2oc(-c3ccc(N)cc3)nc2c1`, the activation is 0.69% (inactive).

Regarding `Cn1c2c(c(=O)n(C)c1=O)CN(Cc1ccco1)CN2`, the activation was 2.8% (inactive).

Consider `COc1ccc(C(=O)OCC(=O)NCC2CCCCC2)cc1S(=O)(=O)N1CCCc2ccccc21`, for which the activation was 1.36% (inactive).

With `CCNc1nc(Oc2ccc(C(=O)OC)cc2)nc(N2CCOCC2)n1`, the activation is 1.34% (inactive).

`CC1(C)O[C@H]2CC(=O)OCC23[C@H]2CC[C@@]4(C)[C@H](c5ccoc5)OC(=O)[C@H]5O[C@]54[C@]2(C)C(=O)C[C@@H]13` (some centres undefined): the activation is 1.6% (inactive).

Consider `COc1cc(N=Cc2c(O)c3ccccc3oc2=O)c(OC)cc1Cl`, for which the activation was 66.4% (active).

Consider `N#Cc1c(-c2ccc(F)cc2)cc(C2CC2)nc1SCC(=O)c1cccs1`, for which the activation is 76.4% (active).

Consider `Cc1ccc(CNC(=O)c2cccc3c2C(=O)c2ccc(N4CCC(C)CC4)cc2S3(=O)=O)cc1`, for which the activation is 56.2% (active).

For `CN(Cc1cc2cc(F)ccc2[nH]1)Cc1nc(-c2cnccn2)no1`, the activation is -0.56% (inactive).

Take `C=CCn1c(=O)c2ccccc2n2c(SCC(=O)N3CCCc4ccccc43)nnc12`: the activation was 75.3% (active).

As to `CC(=O)NC12CC3CC(C1)CC(C(=O)N1CCN(S(=O)(=O)c4cccs4)CC1)(C3)C2`, the activation is -0.5% (inactive).

With `Cc1cccc(C(=O)N2CCN(S(=O)(=O)N3CCCCC3)CC2)c1`, the activation was -0.46% (inactive).

In the case of `Cc1cc2c(cc1C)[n+](C)cn2CC(O)COCC1CC=CCC1` (centres undefined), the activation was 0.16% (inactive).

Consider `COc1cc(OC)cc(C(=O)NC(=S)N2CCN(c3ccc(C(F)(F)F)cc3[N+](=O)[O-])CC2)c1`, for which the activation is 2.06% (inactive).

For `Cc1cccc(N2CCN(C(=O)c3cnn4c(C(F)F)cc(-c5ccccc5)nc34)CC2)c1C`, the activation is -0.01% (inactive).

Regarding `CCOC(=O)c1ccc(N/C(=N/S(=O)(=O)c2ccccc2)c2ccccc2)cc1`, the activation is -1.91% (inactive).

`C=C(C)CSc1nc(N)c2c3c(sc2n1)CCC3`: the activation is 155% (active).

For `CC(NC(=O)Nc1ccccc1)c1ccccc1` (centres undefined), the activation is -0.98% (inactive).

In the case of `Cc1cc(=O)n2nc(N3CCCC(C(=O)NCc4ccc(Cl)cc4)C3)sc2n1` (centres undefined), the activation was -0.87% (inactive).

`Cc1ccccc1NC(=O)C(C)c1ccc(-c2ccccc2)c(F)c1` (centres undefined): the activation is 1.53% (inactive).

As to `COc1cc(SC#N)ccc1N=Cc1c(C)[nH]n(-c2ccc(C)cc2)c1=O`, the activation is -2.61% (inactive).

Take `CCCCN1C(=O)C(CC(=O)NCc2cccs2)CC(C(=O)N2CCOCC2)=C1C` (centres undefined): the activation was -1.86% (inactive).

In the case of `CCOc1ccc2nc(/N=C/c3nc(-c4ccccc4)oc3O)sc2c1`, the activation was 191% (active).

Consider `COc1cccc2c1C(=O)c1c(O)c3c(c(O)c1C2=O)CC(O)(C(C)=NNC(=O)c1ccc(Cl)c(Cl)c1)CC3OC1CC(N)C(O)C(C)O1` (centres undefined), for which the activation was 67.3% (active).

As to `Brc1ccc(C2=CC(c3ccco3)n3ncnc3N2)cc1` (centres undefined), the activation is 274% (active).

As to `COc1ccc(C(=O)NC(=S)NC2CCCCC2)cc1`, the activation was 1.07% (inactive).

In the case of `Cc1ccc(Cl)cc1N1CCN(C(=O)c2cccc3c(=O)c(C)c(-c4ccccc4)oc23)CC1`, the activation was 63.6% (active).

As for `CCCC(=O)Nc1ncnc2c1ncn2[C@@H]1O[C@@H]2OP(=O)(O)OC[C@H]2[C@H]1OC(=O)CCC`, the activation was -0.33% (inactive).

With `Cc1cccc(NC(=O)CCN2CC(C)CC(C)C2)c1` (centres undefined), the activation was -0.13% (inactive).

As to `O=C(OCc1cn(-c2ccc(Cl)c(Cl)c2)nn1)c1ccccc1Cl`, the activation is 5.3% (inactive).

In the case of `COc1ccc(C)cc1NC(=O)CSc1nc(SC)ns1`, the activation is -0.91% (inactive).

For the compound `O=C(Cc1ccc(Cl)cc1)NC(=S)Nc1ccccc1O`, the activation is 128% (active).
